Assay results reported in PubChem BioAssay (Tox21).
Inconclusive results are not listed. Activity calls are given as the source filed them. Unless noted, calls follow the shape of the dose curve; as a rule, active = well fitted curve in the direction sought with a large enough effect in the repeat runs; inconclusive = weak or mixed curves; inactive = no such curve, though single readings can be large; an effect the other way counts as inactive or inconclusive.

Experiments:
[1] = qHTS assay to identify small molecule agonists of the peroxisome proliferator-activated receptor delta (PPARd) signaling pathway - cell viability counter screen (AID 743211); also: % is scaled to controls: 0 for no effect and ±100 for the full control effect; nearly all actives have a fitted effect of over 55% in size
Procedure, shortened: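 qHTS cell viability: PPARd-bla HEK293H; 17 h cpd, 37C; CellTiter-Glo, luminescence at 30 min RT.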

[2] = target: Peroxisome proliferator-activated receptor delta (Homo sapiens) (UniProt Q03181); experiment: qHTS assay to identify small molecule agonists of the peroxisome proliferator-activated receptor delta (PPARd) signaling pathway (AID 743212; calls by dose curve; also: % is scaled to controls: 0 for no effect and ±100 for the full control effect)
Procedure, shortened: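 GeneBLAzer PPARd UAS-bla HEK293H cells (beta-lactamase reporter under UAS control), plated and rested 5 h at 37 C, then exposed to compounds in DMSO at 37 C; LiveBLAzer B/G FRET substrate added, 2 h room temperature, fluorescence read.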

[3] = qHTS assay to identify small molecule antagonists of the peroxisome proliferator-activated receptor delta (PPARd) signaling pathway - cell viability counter screen (AID 743213); also: % is scaled to controls: 0 for no effect and ±100 for the full control effect; nearly all actives have a fitted effect of over 50% in size
Procedure, shortened: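 In this counter screen, HEK293H cells carrying a UAS-beta-lactamase reporter are co-treated with test compounds and 300 nM L165041 (final) for 17 h at 37 C; cell viability is quantified by CellTiter-Glo luminescence.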

[4] = target: Peroxisome proliferator-activated receptor delta (Homo sapiens) (UniProt Q03181); experiment: qHTS assay to identify small molecule antagonists of the peroxisome proliferator-activated receptor delta (PPARd) signaling pathway (AID 743215; active = well fitted inhibition curve with a large enough effect in the signal ratio in the repeat runs, not every such curve was filed as active; the % refers to the signal ratio;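 also: cells stimulated with agonist L165041 at 300 nM final during compound exposure; series mostly up to about 62 µM; % is scaled to controls: 0 for no effect and ±100 for the full control effect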)
Procedure, shortened: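 PPARd UAS-bla HEK293H cells were pre-incubated 5 h at 37 C, then given test compounds in DMSO plus agonist L165041 (300 nM final). After 17 h at 37 C, beta-lactamase FRET substrate was added; fluorescence read after 2 h at room temperature.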

[5] = target: Bile acid receptor (Homo sapiens) (UniProt Q96RI1); experiment: qHTS assay to identify small molecule antagonists of the farnesoid-X-receptor (FXR) signaling pathway (AID 743217; active = well fitted inhibition curve with a large enough effect in the signal ratio in the repeat runs, not every such curve was filed as active; the % refers to the signal ratio; also: % is scaled to controls: 0 for no effect and ±100 for the full control effect)
Procedure, shortened: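 FXR-UAS-bla HEK 293T cells pre-incubated 5 h at 37 °C, then exposed to compounds with chenodeoxycholic acid (50 uM final) for 16 h at 37 °C. Beta-lactamase reporter read by LiveBLAzer B/G FRET substrate fluorescence after 2 h at room temperature.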

[6] = target: Bile acid receptor (Homo sapiens) (UniProt Q96RI1); experiment: qHTS assay to identify small molecule agonists of the farnesoid-X-receptor (FXR) signaling pathway (AID 743220; active = well fitted activation curve with a large enough effect in the signal ratio in the repeat runs, not every such curve was filed as active; the % refers to the signal ratio; also: % is scaled to controls: 0 for no effect and ±100 for the full control effect)
Procedure, shortened: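 Beta-lactamase reporter under UAS control in GeneBLAzer FXR HEK 293T cells (5000/well) measured with LiveBLAzer FRET substrate after 2 h at room temperature. Compound exposure lasted 16 h at 37C.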

[7] = target: Vitamin D3 receptor (Homo sapiens) (UniProt P11473); experiment: qHTS assay to identify small molecule agonists of the vitamin D receptor (VDR) signaling pathway (AID 743222; calls by dose curve; also: % is scaled to controls: 0 for no effect and ±100 for the full control effect)
Procedure, shortened: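 VDR-bla cells were plated 4 h at 37C/5% CO2, then exposed to compounds in DMSO for 16 h. After LiveBLAzer B/G FRET substrate addition and 2 h at room temperature, beta-lactamase reporter fluorescence was read.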

[8] = qHTS assay to identify small molecule agonists of the vitamin D receptor (VDR) signaling pathway - cell viability counter screen (AID 743224); also: series mostly up to about 63 µM; % is scaled to controls: 0 for no effect and ±100 for the full control effect; nearly all actives have a fitted effect of over 50% in size
Procedure, shortened: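 VDR-bla cells were preincubated 4 h at 37C/5% CO2, then exposed to compounds for 16 h. After the 2 h room-temperature bla FRET read, CellTiter-Glo was added to the same wells and luminescence read after 30 min.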

[9] = qHTS assay to identify small molecule antagonists of the vitamin D receptor (VDR) signaling pathway - cell viability counter screen (AID 743225); also: % is scaled to controls: 0 for no effect and ±100 for the full control effect; nearly all actives have a fitted effect of over 50% in size
Procedure, shortened: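 Parallel cytotoxicity test: VDR-UAS-bla HEK 293T, 3 nM (final) 1-alpha,25-dihydroxyvitamin D3 with test compound, 16 h, 37C. Endpoint is CellTiter-Glo luminescence in the same wells.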

[10] = qHTS assay to identify small molecule agonists of the NFkB signaling pathway - cell viability counter screen (AID 1159515; calls by dose curve; also: series mostly up to about 61 µM; % is scaled to controls: 0 for no effect and ±100 for the full control effect; nearly all actives have a fitted effect of over 55% in size)
Procedure, shortened: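 NFkB-bla ME-180 cells, 2,000/well, were plated overnight at 37 C, 5% CO2, then exposed to compounds in DMSO for 5 hr. After the bla FRET read, CellTiter-Glo was added to the same wells; luminescence was read after 30 min at room temperature.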

[11] = qHTS assay to identify small molecule agonists of the endoplasmic reticulum stress response signaling pathway - cell viability counter screen (AID 1159517; calls by dose curve;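 also: HeLa cells carrying an ER stress response element beta-lactamase reporter; series mostly up to about 61 µM; % is scaled to controls: 0 for no effect and ±100 for the full control effect; nearly all actives have a fitted effect of over 50% in size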)
Procedure, shortened: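 Luminescence readout: CellTiter-Glo, 30 min RT, same wells as the ESRE-bla reporter read. HeLa ESRE-bla, 1,500 cells/well, o/n 37 C; cpd 5 hr 37 C/5% CO2.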

[12] = qHTS assay to identify small molecule antagonists of the retinoid-related orphan receptor gamma (ROR-gamma) signaling pathway - cell viability counter screen (AID 1159520)
Procedure, shortened: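 Tet-on ROR gamma CHO cells (1,000/well) were plated 4 hr, given compounds in DMSO for 2 hr at 37 C, then induced with 1 uM final doxycycline for 16 hr. Viability was read as ATP by CellTiter-Glo luminescence after 30 min.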

[13] = target: Nuclear receptor ROR-gamma (Homo sapiens) (UniProt P51449); experiment: qHTS assay to identify small molecule antagonists of the retinoid-related orphan receptor gamma (ROR-gamma) signaling pathway (AID 1159521; also: nearly all actives have a fitted effect of over 50% in size; also: potency is read from the fitted curve at half-maximal effect)
Procedure, shortened: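 Decreased RORE-driven luciferase luminescence indicates antagonism. Tet-on RORγ CHO cells received compound, then 1 uM final doxycycline 2 h later; signal read after 16 h incubation.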

[14] = qHTS assay to identify small molecule agonists of the AP-1 signaling pathway - cell viability counter screen (AID 1159525; calls by dose curve; also: nearly all actives have a fitted effect of over 55% in size)
Procedure, shortened: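 ME-180 AP-1-bla, 2500 cells/well, Opti-MEM + 0.5% dialyzed FBS; overnight 37 °C; cpd 15-pt titration, 5 h 37 °C; CellTiter-Glo 30 min RT; luminescence read; normalised to TOAB and DMSO controls.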

[15] = qHTS assay to identify small molecule agonists of the AP-1 signaling pathway (AID 1159526; calls by dose curve; also: % is scaled to controls: 0 for no effect and ±100 for the full control effect)
[16] = target: Retinoic acid receptor RXR-alpha (Homo sapiens) (UniProt P19793); experiment: qHTS assay to identify small molecule agonists of the RXR signaling pathway (AID 1159527; calls by dose curve; also: % is scaled to controls: 0 for no effect and ±100 for the full control effect; nearly all actives have a fitted effect of over 35% in size)
Procedure, shortened: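 16 hr incubation of compound-treated RXR-alpha-UAS-bla HEK 293T cells (2% charcoal-stripped FBS, 37 C) preceded a 2 hr room-temperature LiveBLAzer FRET substrate step and blue/green fluorescence measurement.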

[17] = qHTS assay to identify small molecule agonists of the farnesoid-X-receptor (FXR) signaling pathway - cell viability counter screen (AID 743218); also: % is scaled to controls: 0 for no effect and ±100 for the full control effect; nearly all actives have a fitted effect of over 45% in size
Procedure, shortened: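 FXR-UAS-bla HEK 293T cells, plated 5 h at 37 C, were exposed to compounds for 16 h at 37 C. CellTiter-Glo was then added to the same wells as the bla readout; luminescence read after 30 min at room temperature.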

[18] = qHTS assay to identify small molecule antagonists of the farnesoid-X-receptor (FXR) signaling pathway - cell viability counter screen (AID 743221; active = well fitted cell-killing curve with a large enough effect in the repeat runs, not every such curve was filed as active)
Procedure, shortened: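 After a 5 h settling period, FXR-bla HEK 293T cells receive compound and chenodeoxycholic acid (50 uM final) and incubate 16 h at 37 C; CellTiter-Glo luminescence, read after 30 min at room temperature, reports cell viability.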

[19] = target: Vitamin D3 receptor (Homo sapiens) (UniProt P11473); experiment: qHTS assay to identify small molecule antagonists of the vitamin D receptor (VDR) signaling pathway (AID 743223; active = well fitted inhibition curve with a large enough effect in the signal ratio in the repeat runs, not every such curve was filed as active; the % refers to the signal ratio; also: % is scaled to controls: 0 for no effect and ±100 for the full control effect)
Procedure, shortened: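 Reporter line VDR-bla; stimulus 1alpha,25-(OH)2 vitamin D3, 3 nM final; compound co-addition, 16 h 37C/5% CO2; LiveBLAzer B/G substrate 2 h RT; fluorescence intensity.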

Bile acid receptor (Homo sapiens), sequence (Q96RI1 whole entry, looked up): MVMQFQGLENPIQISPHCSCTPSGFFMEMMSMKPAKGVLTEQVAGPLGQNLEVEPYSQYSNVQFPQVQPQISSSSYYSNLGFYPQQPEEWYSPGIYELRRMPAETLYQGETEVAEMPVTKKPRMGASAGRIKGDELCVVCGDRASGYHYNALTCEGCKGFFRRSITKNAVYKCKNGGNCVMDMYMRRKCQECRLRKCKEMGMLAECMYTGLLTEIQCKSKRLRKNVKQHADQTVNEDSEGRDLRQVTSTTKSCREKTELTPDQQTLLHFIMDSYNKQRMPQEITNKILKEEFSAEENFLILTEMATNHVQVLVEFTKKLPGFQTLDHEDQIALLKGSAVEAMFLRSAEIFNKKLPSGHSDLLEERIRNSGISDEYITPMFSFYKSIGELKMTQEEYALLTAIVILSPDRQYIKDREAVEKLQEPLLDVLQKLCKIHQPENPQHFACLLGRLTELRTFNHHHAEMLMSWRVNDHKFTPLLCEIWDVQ
Retinoic acid receptor RXR-alpha (Homo sapiens), sequence (P19793 whole entry, looked up): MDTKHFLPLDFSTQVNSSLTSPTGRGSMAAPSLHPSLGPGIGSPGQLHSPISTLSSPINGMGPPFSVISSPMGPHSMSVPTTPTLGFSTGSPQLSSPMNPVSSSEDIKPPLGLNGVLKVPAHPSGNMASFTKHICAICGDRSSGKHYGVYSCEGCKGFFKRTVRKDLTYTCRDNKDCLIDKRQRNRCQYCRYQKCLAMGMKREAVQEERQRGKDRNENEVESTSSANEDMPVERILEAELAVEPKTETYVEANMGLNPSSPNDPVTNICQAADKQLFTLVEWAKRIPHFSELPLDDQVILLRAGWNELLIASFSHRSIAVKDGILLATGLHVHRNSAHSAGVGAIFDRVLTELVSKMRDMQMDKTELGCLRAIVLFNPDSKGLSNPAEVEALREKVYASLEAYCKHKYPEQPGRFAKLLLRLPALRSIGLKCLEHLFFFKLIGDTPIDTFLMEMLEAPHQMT
Vitamin D3 receptor (Homo sapiens), sequence (P11473 whole entry, looked up): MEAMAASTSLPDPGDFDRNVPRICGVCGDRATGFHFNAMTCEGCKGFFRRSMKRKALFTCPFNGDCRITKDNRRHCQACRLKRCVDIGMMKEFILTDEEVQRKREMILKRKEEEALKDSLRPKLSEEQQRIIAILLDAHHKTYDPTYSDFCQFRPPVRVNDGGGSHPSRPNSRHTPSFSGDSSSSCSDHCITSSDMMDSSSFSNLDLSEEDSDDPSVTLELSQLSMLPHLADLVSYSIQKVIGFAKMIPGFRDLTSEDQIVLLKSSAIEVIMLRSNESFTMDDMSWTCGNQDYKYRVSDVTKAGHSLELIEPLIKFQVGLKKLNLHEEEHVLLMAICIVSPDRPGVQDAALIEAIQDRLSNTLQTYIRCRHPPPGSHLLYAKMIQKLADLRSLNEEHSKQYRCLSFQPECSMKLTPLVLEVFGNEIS
Peroxisome proliferator-activated receptor delta (Homo sapiens), sequence (Q03181 whole entry, looked up): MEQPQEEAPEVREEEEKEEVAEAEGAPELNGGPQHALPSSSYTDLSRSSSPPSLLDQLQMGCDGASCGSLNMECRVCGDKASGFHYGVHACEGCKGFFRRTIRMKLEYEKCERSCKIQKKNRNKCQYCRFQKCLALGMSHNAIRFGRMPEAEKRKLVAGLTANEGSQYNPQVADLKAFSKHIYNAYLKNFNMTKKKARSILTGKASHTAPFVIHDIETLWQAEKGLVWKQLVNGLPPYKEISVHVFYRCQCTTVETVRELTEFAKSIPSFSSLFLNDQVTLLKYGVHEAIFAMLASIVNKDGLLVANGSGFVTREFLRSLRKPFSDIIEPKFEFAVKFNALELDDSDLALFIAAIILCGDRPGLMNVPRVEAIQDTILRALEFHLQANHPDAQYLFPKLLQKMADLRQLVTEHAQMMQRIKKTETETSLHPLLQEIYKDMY

C=COC(=O)C(C)(CC)CCC(C)C (configuration not stated)
inactive: outcome [1] | outcome [2] | outcome [3] | outcome [4] | outcome [5] | outcome [6] | outcome [7] | outcome [8] | outcome [9] | outcome [10] | outcome [11] | outcome [12] | Potency [13] | outcome [14] | outcome [15] | Potency [16]

CCC(C(=O)NC(=O)NC(C)=O)c1ccccc1 (configuration not stated)
inactive: outcome [1] | outcome [3] | outcome [17] | outcome [18] | outcome [8] | outcome [9] | outcome [10] | outcome [11] | outcome [12] | outcome [14] | outcome [15] | Potency [16]

Cc1c(N)c(=O)n(-c2ccccc2)n1C
inactive: outcome [3] | outcome [17] | outcome [7] | outcome [8] | outcome [9] | outcome [10] | outcome [11] | outcome [12] | Potency [13] | outcome [14] | outcome [15] | Potency [16]

CCCn1cc[n+](C)c1C
inactive: outcome [1] | outcome [2] | outcome [3] | outcome [4] | outcome [17] | outcome [7] | outcome [19] | outcome [8] | outcome [9] | outcome [10] | outcome [11] | outcome [12] | Potency [13] | outcome [14] | outcome [15] | Potency [16]

CCN[C@@H]1C[C@H](N)[C@@H](OC2OC(CN)=CCC2N)[C@H](O)[C@H]1O[C@H]1OC[C@](C)(O)[C@H](NC)[C@H]1O (some centres not stated)
inactive: activity change, negative = cytotoxicity [1] 7.95% [at 0.55 µM] | viability change, negative = cytotoxic [3] 8.69% [at 0.575 µM] | viability change, negative = cytotoxic [17] 10.1% [at 0.55 µM] | activity change, negative = cytotoxicity [18] 2.76% [at 0.55 µM] | activation [7] 11.5% [at 0.554 µM] | activity change, negative = inhibition [19] 9.37% [at 0.628 µM] | activity change, negative = cytotoxicity [8] 0.0384% [at 0.55 µM] | viability change, negative = cytotoxic [9] 2.46% [at 0.628 µM] | activity, negative = cytotoxic [10] 6.29% [at 0.628 µM] | activity change, negative = cytotoxicity [11] -1.46% [at 0.628 µM] | activity, negative = cytotoxicity [12] 3.44% [at 0.349 µM] | activity change, negative = inhibition [13] 45.3% [at 0.35 µM] | viability change, negative = cytotoxic [14] 0.839% [at 0.29 µM] | activation [15] -3.82% [at 0.29 µM] | activation [16] 6.62% [at 0.29 µM]

CCCCCCCCCC[N+](C)(C)[O-]
inactive: outcome [1] | outcome [2] | outcome [3] | outcome [4] | outcome [17] | outcome [7] | outcome [8] | outcome [9] | outcome [10] | outcome [11] | outcome [12] | Potency [13] | outcome [14] | outcome [15] | Potency [16]

CC(C)=CCC/C(C)=C/C#N
inactive: outcome [3] | outcome [5] | outcome [17] | outcome [6] | outcome [18] | outcome [7] | outcome [19] | outcome [8] | outcome [9] | outcome [10] | outcome [11] | outcome [12] | Potency [13] | outcome [14] | outcome [15] | Potency [16]

Nc1ccn([C@@H]2O[C@H](CO)[C@@H](O)C2O)c(=O)n1 (some centres not stated)
active: Potency [13] 7.7 µM
inactive: outcome [1] | outcome [2] | outcome [3] | outcome [4] | outcome [5] | outcome [17] | outcome [6] | outcome [7] | outcome [8] | outcome [9] | outcome [10] | outcome [11] | outcome [12] | outcome [14] | outcome [15] | Potency [16]

CCN[C@H]1C[C@H](C)S(=O)(=O)c2sc(S(N)(=O)=O)cc21
inactive: outcome [1] | outcome [3] | outcome [5] | outcome [17] | outcome [6] | outcome [18] | outcome [7] | outcome [19] | outcome [8] | outcome [9] | outcome [10] | outcome [11] | outcome [12] | outcome [14] | outcome [15] | Potency [16]

CC(C)(C)c1ccc(-c2ccc(C(C)(C)C)cc2)cc1
inactive: outcome [1] | outcome [2] | outcome [3] | outcome [4] | outcome [5] | outcome [17] | outcome [6] | outcome [18] | outcome [8] | outcome [9] | outcome [10] | outcome [11] | outcome [12] | Potency [13] | outcome [14] | outcome [15] | Potency [16]
